Test results from PubChem BioAssay AID686979 (National Center for Advancing Translational Sciences (NCATS), 2013).
Several values for one entry are separate records, joined by “and”; a condition that tells them apart may be missing. Equal entries are not always repeated. The campaign covered roughly 420,000 compounds. About 50,000 (12%) were called active. Entries that show only a call come without a potency. Another 26% or so got no clear call; they are omitted. This is one part of a sample in which actives are shown more often than they occur. Calls come from the whole dose curve; as a rule, active = well fitted inhibition curve with a large enough effect; inconclusive = small, poorly fitted or top-dose-only effect; inactive = flat fitted curve, though single readings scatter. Where a structure was tested more than once in an assay, its records may differ in their call. Where a SMILES comes first, the peptide text is derived from it. [ ]: non-standard residue; d: D form. The star is where a group is joined. PhAc = O=C(Cc1ccccc1)*

Assay: qHTS for Inhibitors of human tyrosyl-DNA phosphodiesterase 1 (TDP1): qHTS in cells in presence of CPT; note: nearly all actives have a fitted effect of over 55% in size
Settings: chicken DT40 Tdp1-/-;hTDP1 cells + 20 nM CPT, ATP luminescence, 48 h; series mostly up to 46.2 µM
In short: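 Chicken DT40 Tdp1-/- cells complemented with human TDP1, 400 cells/well, exposed to compounds plus 20 nM camptothecin for at least 48 h at 37 C; viability read as ATP content by CellTiter-Glo luminescence.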
Potency is the fitted concentration of half-maximal effect.

Compound | Potency
COc1ccc(/C(C)=N/N2CCOCC2)c(O)c1 | inactive
Cn1c(=O)n(Cc2ccco2)c(=N)c2c3c(sc21)CCCC3 | inactive
COc1cc(NC(=O)C2CC(c3ccccc3O)=NO2)c(OC)cc1Cl (stereo not drawn) | inactive
COc1cccc(NC(=O)COc2cccnc2[N+](=O)[O-])c1 | inactive
CCCCC(=O)OC1=CN(Cc2ccccc2)S(=O)(=O)c2ccccc21 | inactive
CSc1ccc(S(=O)(=O)NCC(=O)OCC(=O)NC2(C#N)CCCCC2)cc1[N+](=O)[O-] | inactive
C/C(=N\NC(=O)Cc1ccc(Br)cc1)c1cccnc1 | inactive
O=C(COC(=O)c1ccc([N+](=O)[O-])cc1Cl)NC(=O)c1ccccc1 | inactive
O=C(CN1C(=O)c2ccc([N+](=O)[O-])cc2C1=O)Nc1nnc(C2CC2)s1 | inactive
O/N=C(\C[n+]1ccccc1)c1ccc(Br)cc1 | inactive
C#CCOCCOCCOCCNc1nc(N2CCN(C(=O)CCCCCCCCCCNC(=O)[C@H](CCCCN)n3cc(C)nn3)CC2)nc(N2CCN(C(=O)CCCCCCCCCCNC(=O)[C@H](CO)n3cc(CCCSC)nn3)CC2)n1 | 14.6 µM (active)
OC[C@@H]1CN(Cc2ccc(-c3ccccc3)cc2)C[C@H](n2cnc3c(NC4CCCC4)ncnc32)O1 | 1.03 µM (active)
CCC(C)CN1CCC(CO)(Cc2ccccc2Cl)CC1 (stereo not drawn) | inactive
Cc1cccc(NC(=O)c2cc(S(=O)(=O)N3CCC4(CC3)OCCO4)ccc2F)c1 | inactive
O=C(COc1ccccc1Cl)Nc1ccccc1C(=O)NC1CC1 | 23.1 µM (active)
CC(C)CC(=O)Nc1nnc(S(=O)(=O)N(C)c2ccc(Cl)cc2)s1 | inactive and 146 nM (active)
CCCn1c(=N)n(CC(O)COc2ccccc2OC)c2ccccc21 (stereo not drawn) | 11.6 µM (active)
CCC(=O)N(CCc1ccccc1)Cc1cc2cc(C)ccc2[nH]c1=O | inactive
CCOc1ccc(C(=O)Nc2c3c(nn2-c2ccccc2)CS(=O)(=O)C3)cc1 | inactive
COc1cccc(NC(=O)CSc2nnc(Cc3ccc(OC)c(OC)c3)o2)c1 | inactive
CC(=O)N(CC(O)CO)c1c(I)c(C(=O)NCC(O)CO)c(I)c(C(=O)NCC(O)CO)c1I (stereo not drawn) | inactive
CN(c1ccccc1)S(=O)(=O)c1ccc(Cl)c(C(=O)NCCc2c[nH]c3ccccc23)c1 | 14.6 µM (active)
O=C(Nc1nnc(SCc2ccc(Cl)cc2Cl)s1)C1COc2ccccc2O1 (stereo not drawn) | inactive
CN=C(c1ccccc1)c1c(C)cccc1C | inactive
Cc1cc(C(F)(F)F)nn1-c1nc(-c2ccco2)cc(C(F)(F)F)n1 | inactive
COC(=O)C[n+]1cccc2ccccc21 | inactive

Compound | Potency
O=C1CC(=O)Nc2cc(S(=O)(=O)N3CCN(c4cccc(C(F)(F)F)c4)CC3)ccc2N1 | inactive
Cc1cccc(C(=O)Nc2ccc(CC(=O)O)cc2)c1 | inactive
Cc1ccc(NS(=O)(=O)c2ccc3c(c2)NC(=O)CO3)cc1 | inactive
N#C/C=C/N1CCN(Cc2ccc3c(c2)OCO3)CC1 | inactive
COc1ccccc1N1CCN(c2nc(C)cc(=O)[nH]2)CC1 | inactive
COc1ccc(/C=C(\NC(=O)c2ccc(OCC(C)C)cc2)C(=O)OCc2ccco2)cc1 | 20.6 µM (active)
CCOc1c(Br)cc(/C=C2\C(=O)N(CCC#N)N=C2C)cc1OC | 20.6 µM (active)
O=C(NCc1ccccc1)C1=C[C@@H](C2CCCCC2)C[C@@H](OCc2ccc(CO)cc2)O1 | 16.4 µM (active)
Cc1nn(CC(=O)NCCc2ccccc2)c(=O)c2cc3occc3n12 | inactive
COc1ccc(Cl)cc1NC(=O)CCn1c(=O)c2cccn2c2ccccc21 | 20.6 µM (active)
CCc1nc2ccccc2c(C(=O)OC2CCCCC2=O)c1C (stereo not drawn) | inactive
O=C(O)c1c(NC(=O)N2CCCC2)sc2c1CCCC2 | inactive
Cc1nc2sc(C)c(C)n2c(=O)c1S(=O)(=O)NCCc1ccc(Cl)cc1 | inactive
COCCNc1nc(NCc2ccc(NC(C)=O)cc2)c2sccc2n1 | inactive
CCOc1ccc(/C(O)=C2/C(=O)C(=O)N(Cc3cccnc3)C2c2ccc(N(C)C)cc2)c(C)c1 (stereo not drawn) | inactive
CC(C)(C)N1C(=O)c2c(C(=O)OCc3ccccc3)[nH]c(-c3ccccc3)c2C1=O | inactive
CC(=O)Nc1sc2c(c1C(c1cccc(F)c1)N1CCN(CCO)CC1)CCCC2 (stereo not drawn) | 23.1 µM (active)
O=C(OCc1nnc(-c2ccccc2)o1)c1cc(=O)[nH]c2ccccc12 | inactive
CN(C(=O)CN1C(=O)CCSc2ccc(S(=O)(=O)N3CCCC3)cc21)c1ccccc1 | inactive
Cc1ccc(NC(=O)c2cc([N+](=O)[O-])ccc2Cl)c(O)c1 | inactive
COc1cc(NC(=O)c2cc3ccc4cccnc4c3[nH]2)cc(OC)c1OC | inactive
COc1cccc(CSc2nc3nc(C)cc(C)n3n2)c1 | inactive
Cc1nc(Nc2ccc(S(=O)(=O)N3CCCC3)cc2)c2nnn(Cc3ccccc3)c2n1 | inactive
CCN(CC(=O)NCc1ccc(Cl)cc1)C(=O)CSc1ccccc1 | inactive
CCN(CC)S(=O)(=O)c1ccc(C(=O)N2CCN(C3=NS(=O)(=O)c4ccccc43)CC2)cc1 | inactive
COc1ccc(C(O)C(O)(C(=O)OC(C)C)c2ccc(C)cc2)cc1 (stereo not drawn) | inactive

Compound | Potency
Cc1cc(C)nc(SC(C)C(=O)N/N=C/c2cccs2)n1 (stereo not drawn) | inactive
O=C(Cc1ccccc1)Nc1c(Cl)ccc2nsnc12 | inactive
COc1ccc(CCNC(=O)CN2C(=O)CCSc3ccccc32)c(OC)c1 | inactive
CCC(C)NC(=O)C1c2ccccc2C(=O)N1Cc1ccccc1 (stereo not drawn) | inactive
COc1ccc(C(=O)NCC(=O)N/N=C/c2ccc([N+](=O)[O-])s2)cc1OC | 20.6 µM (active)
COc1cc(/C=C/C(=O)O)cc(S(=O)(=O)Nc2ccccc2C(=O)NCCc2ccccc2)c1OC | inactive
COCCCN1C(=O)C(CC(=O)NCc2cccs2)CC(C(=O)N2CCOCC2)=C1C (stereo not drawn) | inactive
Cc1cc(C)cc(NS(=O)(=O)c2ccc(-c3cc(C)no3)s2)c1 | 2.59 µM (active)
CC(C)CC(O)C1CCN(C(=O)CCc2nnc(-c3ccc4c(c3)OCO4)o2)CC1 (stereo not drawn) | inactive
COc1ccc(OC)c(NC(=O)c2ccc3c(c2)CCN3S(C)(=O)=O)c1 | inactive
CC(=O)Nc1ccc(NC(=O)COc2ncnc3ccccc23)cc1 | inactive
CCOc1ccccc1NC(=O)C1CCCN(S(=O)(=O)c2cn(C)cn2)C1 (stereo not drawn) | inactive
CS(=O)(=O)N(Cc1ccccc1Cl)c1ccc(C(=O)NCc2cccnc2)cc1 | 23.1 µM (active)
C[C@H]1CN([C@@H](C)CO)C(=O)CCCn2nncc2CO[C@@H]1CN(C)S(=O)(=O)c1cccc(C#N)c1 | inactive
C[C@@H]1CN([C@H](C)CO)C(=O)CCCn2nncc2CO[C@@H]1CN(C)C(=O)OCc1ccccc1 | inactive
CC(=O)C[C@@H]1OC[C@H](CO)N1S(=O)(=O)c1ccc(C)cc1 | inactive
COc1ccc(CN2[C@@H](CC(=O)O)c3cc(F)ccc3S2(=O)=O)cc1 | inactive
Cc1ccc(NC(=O)CCOc2ccccc2)cc1S(=O)(=O)Nc1ccccc1Cl | inactive
CN(C)CCN=c1cc(-c2ccccc2)oc2ccc(Cl)cc12 | inactive
CCn1c2ccccc2c2nnc(N3CCN(c4cc(C)ccc4C)CC3)nc21 | inactive
CN(C)CCSc1nc(N)c2c3c(sc2n1)COC(C)(C)C3 | inactive
CSc1ccccc1NC(=O)CCS(=O)(=O)c1nc(-c2cccs2)cc(C(F)(F)F)n1 | 10.3 µM (active)
O=C(CCS(=O)(=O)c1ccccc1Cl)Nc1ccc(S(=O)(=O)Nc2ncccn2)cc1 | inactive
CC(C)c1ccc(NC(=O)COC(=O)c2ccc(CN3CCCC3=O)cc2)cc1 | inactive
COc1ccc(C2=NO[C@@H]3C(=O)N(Cc4ccccc4)C(=O)[C@H]23)cc1OC | inactive
COc1cc(NC(=O)CSc2nnc3ccc(-c4ccncc4)nn23)cc(OC)c1 | inactive

Compound | Potency
C/C(=N\NC(=O)CNc1cccc2ccccc12)c1ccc(Br)s1 | 11.6 µM (active)
Cc1ccc(N2C(=O)C(Cc3ccccc3)NC2=S)cc1 (stereo not drawn) | inactive
CC(CNC(=O)c1ccc(N)cc1)NC(=O)c1ccc(N)cc1 (stereo not drawn) | inactive
COc1ccccc1CSc1nc2ccccc2[nH]1 | inactive
CC(C)CC(COCc1ccc(Cl)cc1)N1CCN(C(=O)c2ccc(C(F)(F)F)cc2)CCC1=O (stereo not drawn) | 14.6 µM (active)
O=C(Nc1ccc(N2CCN(C(=O)C3CC3)CC2)cc1)c1cccs1 | inactive
CN(Cc1cccnc1)C(=O)c1cc(COc2ccc3ncccc3c2)on1 | 4.61 µM (active)
COc1ccc(CN2C(=O)C(CC(=O)NCCCCc3ccccc3)CC(C(=O)N3CCOCC3)=C2C)cc1 (stereo not drawn) | inactive
CC(C)(C)OC(=O)C1=C(CO)CS[C@@H]2[C@H](NC(=O)Cc3ccccc3)C(=O)N12 | inactive
O=S(=O)(c1ccccc1)c1nc(-c2ccccc2)oc1NCCCN1CCOCC1 | inactive
CNC(=O)CN1C(=O)c2cccnc2Sc2ccccc21 | inactive
CC1=C(C)CC(C(=O)NNC(=O)c2ccccc2O)C(C(=O)O)C1 (stereo not drawn) | 18.4 µM (active)
Cc1ccc(C)c(N2CCN(Cc3nnc(-c4ccccc4)o3)CC2)c1 | inactive
CCc1cc2c(=O)n(-c3ccccc3)c(SCC(=O)O)nc2s1 | inactive
O=C1c2ccccc2C2=Nc3ccccc3SC(c3ccccc3F)C12 (stereo not drawn) | 14.6 µM (active)
CC(C)(CNC(=O)CNC(=O)C1CCCCC1)N1CCOCC1 | inactive
COc1ccnc2c1c(=O)n(Cc1cccc(F)c1)c(=O)n2C | inactive
Cc1ccc(OCC(=O)OCc2cc(=O)n3nc(C4CC4)sc3n2)cc1C | inactive
CCOC(=O)c1[nH]c(C)c(C(=O)OCC(=O)N2c3ccccc3CC2C)c1C (stereo not drawn) | inactive
O=C(COC(=O)c1ccc(O)cc1O)c1ccc2c(c1)OCCO2 | inactive
O=[N+]([O-])c1ccccc1/C=C/CN1CCC(O)CC1 | inactive
CN(c1ccccc1)S(=O)(=O)c1ccc(C(=O)NCCc2ccccc2)cc1 | inactive
Cc1ccc(S(=O)(=O)N2CCC3(CC2)OCCO3)c(C)c1 | inactive
CC(C)C[C@@H](NC(=O)[C@H]1CCCN1C(=O)Cc1ccccc1)C(N)=O (PhAc-[dP]-[dL]-NH2) | inactive
COC(=O)c1ccc(Nc2ncnc3sccc23)cc1 | inactive
